# Results reported in PubChem BioAssay (Tox21).
# Values without a mark were called inactive. Results filed as inconclusive are left out. Where a call stands in place of a potency, no number is given. Activity calls are given as the source filed them. Unless noted, calls follow the shape of the dose curve; as a rule, active = well fitted curve in the direction sought with a large enough effect in the repeat runs; inconclusive = weak or mixed curves; inactive = no such curve, though single readings can be large; an effect the other way counts as inactive or inconclusive.
# Tests used:
# [1] = molecular target: Thyrotropin receptor (Homo sapiens) (UniProt P16473); experiment: qHTS assay to identify small molecule antagonists of the thyroid stimulating hormone receptor (TSHR) signaling pathway (AID 1259385; calls by dose curve; also: nearly all actives have a fitted effect of over 20% in size)
# In short: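 Antagonist mode: compound-treated TSHR-expressing HEK293 cells were stimulated with 1.5 ng/mL TSH (final) in presence of Ro20-1724 for 30 min at RT. HTRF cAMP detection after 1 h; each compound tested at 15 concentrations, triplicate.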
# [2] = qHTS assay to identify small molecule agonists of the estrogen receptor alpha (ER-alpha) signaling pathway in the presence of an antagonist - cell viability counter screen (AID 1259386);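 also: series mostly up to about 92 µM; cells exposed to compounds for 22 h at 37 °C before the viability read; nearly all actives have a fitted effect of over 30% in size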
# In short: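 Steps: 5-day stripped-FBS culture; seed and incubate 24hr; add ICI-182,780 (10.0nM final); pin 15-point compound titration; incubate 22hr at 37C; add CellTiter-Fluor at 21hr; read fluorescence.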
# [3] = molecular target: Progesterone receptor (Homo sapiens) (UniProt P06401); experiment: qHTS assay to identify small molecule agonists of the progesterone receptor (PR) signaling pathway (AID 1346784; calls by dose curve; also: nearly all actives have a fitted effect of over 30% in size)
# In short: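 Reporter assay, GripTite PR-UAS-bla HEK 293T cells: 16 hr exposure to DMSO-dissolved compounds at 37C, 5% CO2, in steroid-depleted (2% charcoal-stripped FBS) medium; beta-lactamase measured by FRET fluorescence.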
# [4] = qHTS assay to identify small molecule antagonists of the progesterone receptor (PR) signaling pathway - cell viability counter screen (AID 1346798); also: series mostly up to about 92 µM; nearly all actives have a fitted effect of over 50% in size
# In short: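 In the same plates used for the beta-lactamase readout, cell viability of compound- and R5020-treated PR-UAS-bla HEK293T cells (16 hr, 37C) was assessed by CellTiter-Glo luminescence.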
# [5] = qHTS assay to identify small molecule agonists of the progesterone receptor (PR) signaling pathway - cell viability counter screen (AID 1346799; calls by dose curve; also: nearly all actives have a fitted effect of over 45% in size)
# In short: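 Multiplexed viability read: CellTiter-Glo luminescence, 30 min RT, following LiveBLAzer FRET measurement on PR-UAS-bla HEK293T cells exposed to compounds 16 hr.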
# [6] = qHTS assay to identify small molecule antagonists of the TGF-beta/Smad signaling pathway - cell viability counter screen (AID 1346824); also: nearly all actives have a fitted effect of over 50% in size
# In short: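 Cytotoxicity counter-screen run in the same wells as the beta-lactamase Smad reporter read: CellTiter-Glo luminescence after 30 min at room temperature. HEK 293T SBE-bla cells had 5 hr compound exposure at 37 C with TGF-beta1 (0.25 ng/mL stock).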
# [7] = qHTS assay to identify small molecule agonists of the TGF-beta/Smad signaling pathway - cell viability counter screen (AID 1346829); also: top concentration of the series differs between compounds; nearly all actives have a fitted effect of over 45% in size
# In short: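 Tox21 qHTS format: SBE-bla HEK 293T cells treated with DMSO-dissolved compounds for 5 hr; CellTiter-Glo luminescence after 30 min at room temperature.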
# [8] = qHTS assay to identify small molecule agonists of the TGF-beta/Smad signaling pathway (AID 1346859; active = well fitted activation curve with a large enough effect in the signal ratio in the repeat runs, not every such curve was filed as active; the % refers to the signal ratio; also: series mostly up to about 77 µM)
# In short: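 Screening used HEK 293T SBE-bla cells at 4,000/well. Test agents: 5 hr, 37 C. Detection: FRET substrate, 2 hr RT, then excitation 405 nm with emissions at 460 and 530 nm.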
# [9] = molecular target: Thyrotropin-releasing hormone receptor (Homo sapiens) (UniProt P34981); experiment: qHTS assay to identify small molecule antagonists of the thyrotropin-releasing hormone receptor (TRHR) signaling pathway (AID 1346877; active = well fitted inhibition curve with a large enough effect in the repeat runs, not every such curve was filed as active; also: series mostly up to about 51 µM)
# In short: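 Human TRHR in HEK293 cells; inhibition of the intracellular calcium rise triggered by 1 nM TRH was followed by fluorescence over 3 min. Compounds were run at 15 concentrations, three replicates each.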
# [10] = molecular target: Thyrotropin-releasing hormone receptor (Homo sapiens) (UniProt P34981); experiment: qHTS assay to identify small molecule agonists of the thyrotropin-releasing hormone receptor (TRHR) signaling pathway (AID 1346891; calls by dose curve; also: series mostly up to about 58 µM)
# In short: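 Readout was intracellular calcium fluorescence in TRHR-Hek293 cells. Cells were incubated 18 h, dye-loaded 2 h at 37 °C, and treated with compound in agonist mode.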
# [11] = Human pregnane X receptor (PXR) small molecule agonists, qHTS cell viability counter screen (AID 1346977); also: nearly all actives have a fitted effect of over 50% in size
# In short: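 In each well, the PXR reporter HepG2 line was checked for viability: CellTiter-Fluor reagent added 23hr post-dosing, fluorescence read after 1hr incubation at 37C.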
# [12] = Caspase-3/7 induction in HepG2 cells by small molecules, qHTS assay (AID 1346978); also: nearly all actives have a fitted effect of over 15% in size
# In short: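 Caspase-3/7 induction was measured by Caspase-Glo 3/7 luminescence (30 min, room temperature) after a 17 hr compound exposure of wild-type HepG2 cells seeded at 2,000 per well and pre-incubated 5 hr.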
# [13] = Caspase-3/7 induction in CHO-K1 cells by small molecules, qHTS cell viability counter screen (AID 1346979); also: nearly all actives have a fitted effect of over 35% in size
# In short: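 Following a 5hr settling period, CHO-K1 cells at 1,500 per well received DMSO-dissolved compounds. Cell viability was quantified 16hr later by CellTiter-Fluor fluorescence, measured after 1hr with reagent at 37C.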
# [14] = Caspase-3/7 induction in CHO-K1 cells by small molecules, qHTS assay (AID 1346980); also: nearly all actives have a fitted effect of over 15% in size
# In short: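 Luminescent Caspase-Glo 3/7 read (30min, room temperature) quantified apoptosis induction. Cells were wild-type CHO-K1, treated with compound for 17hr at 37 C and 5% CO2.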
# [15] = Caspase-3/7 induction in HepG2 cells by small molecules, qHTS cell viability counter screen (AID 1346981); also: series mostly up to about 92 µM; nearly all actives have a fitted effect of over 30% in size
# In short: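 The parent HepG2 line is plated at 2,000 cells per well and rested 5 hr before compound pinning from DMSO stocks. Following a 16-hr treatment at 37 C, a fluorogenic live-cell substrate (CellTiter-Fluor) reports viability after 1 hr.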
# [16] = molecular target: Nuclear receptor subfamily 1 group I member 2 (Homo sapiens) (UniProt O75469); experiment: Human pregnane X receptor (PXR) small molecule agonists, qHTS assay (AID 1346982); also: nearly all actives have a fitted effect of over 35% in size; also: potency is read from the fitted curve at half-maximal effect
# In short: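 After plating in 5% charcoal-stripped FBS and a 5 hr rest, PXR-Luc HepG2 cells received compounds in DMSO. Following 24 hr at 37 C, ONE-Glo was added and light output read.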
# [17] = molecular target: Progesterone receptor (Homo sapiens) (UniProt P06401); experiment: qHTS assay to identify small molecule antagonists of the progesterone receptor (PR) signaling pathway (AID 1346795; active = well fitted inhibition curve with a large enough effect in the signal ratio in the repeat runs, not every such curve was filed as active; the % refers to the signal ratio)
# In short: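 Stimulus R5020 at 1 nM final; cells HEK293T PR-UAS-bla; medium with 2% charcoal-stripped FBS; compound exposure 16 hr at 37C, 5% CO2; detection by FRET beta-lactamase substrate, 2 hr, room temperature.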
# [18] = molecular target: Nuclear receptor subfamily 1 group I member 2 (Rattus norvegicus) (UniProt Q9R1A7); experiment: Rat pregnane X receptor (rPXR) activation by small molecules, qHTS assay (AID 1346983); details: rPXR luciferase reporter cells, One-Glo luminescence, 24 h; stronger effect = higher value; also: nearly all actives have a fitted effect of over 20% in size
# In short: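 Luminescent readout (One-Glo luciferase, 30 min room temperature) followed 24 hr compound treatment at 37 C of rPXR cells plated 2,000 per well and preincubated 5hr; qHTS format with compounds delivered in DMSO.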
# [19] = molecular target: Nuclear receptor subfamily 1 group I member 2 (Homo sapiens) (UniProt O75469); experiment: CYP3A4 induction through human pregnane X receptor (PXR) by small molecules, qHTS assay (AID 1346984); also: nearly all actives have a fitted effect of over 40% in size
# In short: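 Human PXR activation is tracked via CYP3A4 promoter-luciferase in DPX-2 (HepG2) cells. Compounds treat cells for 24hr at 37C, and luminescence is read after One-Glo.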
# [20] = molecular target: Nuclear receptor subfamily 1 group I member 2 (Homo sapiens) (UniProt O75469); experiment: Human pregnane X receptor (PXR) activation by small molecules, qHTS assay (AID 1346985); also: nearly all actives have a fitted effect of over 40% in size
# In short: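 DPX-2 cells (HepG2 co-transfected with a PXR response element and a CYP3A4-promoter luciferase construct) were seeded at 2,000 per well, rested 5 hr at 37C, then exposed to DMSO-dissolved compounds for 24 hr. Activation was read as luciferase luminescence.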
# Progesterone receptor (Homo sapiens), sequence (P06401 whole entry, looked up): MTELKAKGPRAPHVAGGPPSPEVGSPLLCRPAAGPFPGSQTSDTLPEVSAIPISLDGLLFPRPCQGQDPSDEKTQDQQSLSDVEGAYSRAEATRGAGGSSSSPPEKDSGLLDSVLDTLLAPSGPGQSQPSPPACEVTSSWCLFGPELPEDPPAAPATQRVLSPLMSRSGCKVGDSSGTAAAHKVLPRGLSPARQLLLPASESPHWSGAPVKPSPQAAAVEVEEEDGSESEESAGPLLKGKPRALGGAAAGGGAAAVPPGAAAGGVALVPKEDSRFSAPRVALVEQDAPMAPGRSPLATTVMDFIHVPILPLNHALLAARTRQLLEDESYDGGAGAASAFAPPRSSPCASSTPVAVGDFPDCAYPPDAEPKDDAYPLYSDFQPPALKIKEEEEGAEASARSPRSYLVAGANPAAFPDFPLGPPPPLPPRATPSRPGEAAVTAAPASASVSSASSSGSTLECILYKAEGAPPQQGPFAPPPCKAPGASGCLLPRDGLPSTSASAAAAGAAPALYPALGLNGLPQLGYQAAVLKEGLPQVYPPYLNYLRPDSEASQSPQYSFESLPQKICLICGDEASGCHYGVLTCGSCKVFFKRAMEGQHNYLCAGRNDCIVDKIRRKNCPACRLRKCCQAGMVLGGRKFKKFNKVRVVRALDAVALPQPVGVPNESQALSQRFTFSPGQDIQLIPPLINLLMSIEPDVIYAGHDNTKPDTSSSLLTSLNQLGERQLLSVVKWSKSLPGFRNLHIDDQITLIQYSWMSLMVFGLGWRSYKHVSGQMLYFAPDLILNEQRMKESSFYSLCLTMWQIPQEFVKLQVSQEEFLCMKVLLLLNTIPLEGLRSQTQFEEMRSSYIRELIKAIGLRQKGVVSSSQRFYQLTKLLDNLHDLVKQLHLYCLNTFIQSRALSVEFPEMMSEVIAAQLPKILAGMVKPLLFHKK
# Thyrotropin receptor (Homo sapiens), sequence (P16473 whole entry, looked up): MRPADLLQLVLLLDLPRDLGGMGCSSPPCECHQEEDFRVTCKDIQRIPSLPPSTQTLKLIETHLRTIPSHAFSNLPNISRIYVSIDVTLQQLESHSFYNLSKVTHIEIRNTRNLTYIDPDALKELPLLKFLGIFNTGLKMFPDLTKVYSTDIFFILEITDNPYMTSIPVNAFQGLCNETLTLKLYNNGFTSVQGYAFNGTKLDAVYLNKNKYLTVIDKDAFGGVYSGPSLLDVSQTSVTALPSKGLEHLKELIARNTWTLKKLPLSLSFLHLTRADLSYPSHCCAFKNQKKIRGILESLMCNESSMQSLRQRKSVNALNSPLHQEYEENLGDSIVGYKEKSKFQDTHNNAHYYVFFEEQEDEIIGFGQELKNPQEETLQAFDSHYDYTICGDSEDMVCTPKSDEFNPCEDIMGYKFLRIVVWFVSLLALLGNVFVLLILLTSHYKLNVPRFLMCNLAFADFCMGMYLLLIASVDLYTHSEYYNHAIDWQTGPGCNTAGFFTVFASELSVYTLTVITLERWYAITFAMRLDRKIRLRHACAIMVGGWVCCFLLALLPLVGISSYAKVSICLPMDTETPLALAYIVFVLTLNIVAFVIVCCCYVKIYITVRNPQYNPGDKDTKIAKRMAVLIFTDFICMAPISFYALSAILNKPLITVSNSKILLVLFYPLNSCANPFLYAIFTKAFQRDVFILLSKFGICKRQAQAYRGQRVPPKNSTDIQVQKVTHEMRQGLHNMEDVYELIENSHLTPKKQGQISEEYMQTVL
# Nuclear receptor subfamily 1 group I member 2 (Rattus norvegicus), sequence (Q9R1A7 whole entry, looked up): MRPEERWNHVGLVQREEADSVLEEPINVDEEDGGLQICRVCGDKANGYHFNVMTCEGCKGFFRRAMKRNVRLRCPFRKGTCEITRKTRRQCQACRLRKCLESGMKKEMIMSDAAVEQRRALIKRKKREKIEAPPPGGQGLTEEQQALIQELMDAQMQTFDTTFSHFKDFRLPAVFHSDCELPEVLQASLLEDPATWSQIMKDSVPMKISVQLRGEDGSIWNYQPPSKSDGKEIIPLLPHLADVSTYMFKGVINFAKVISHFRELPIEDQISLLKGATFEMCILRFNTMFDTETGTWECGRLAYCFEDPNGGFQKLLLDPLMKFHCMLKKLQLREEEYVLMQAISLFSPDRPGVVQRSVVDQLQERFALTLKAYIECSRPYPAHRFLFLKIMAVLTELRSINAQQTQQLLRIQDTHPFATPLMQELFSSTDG
# Thyrotropin-releasing hormone receptor (Homo sapiens), sequence (P34981 whole entry, looked up): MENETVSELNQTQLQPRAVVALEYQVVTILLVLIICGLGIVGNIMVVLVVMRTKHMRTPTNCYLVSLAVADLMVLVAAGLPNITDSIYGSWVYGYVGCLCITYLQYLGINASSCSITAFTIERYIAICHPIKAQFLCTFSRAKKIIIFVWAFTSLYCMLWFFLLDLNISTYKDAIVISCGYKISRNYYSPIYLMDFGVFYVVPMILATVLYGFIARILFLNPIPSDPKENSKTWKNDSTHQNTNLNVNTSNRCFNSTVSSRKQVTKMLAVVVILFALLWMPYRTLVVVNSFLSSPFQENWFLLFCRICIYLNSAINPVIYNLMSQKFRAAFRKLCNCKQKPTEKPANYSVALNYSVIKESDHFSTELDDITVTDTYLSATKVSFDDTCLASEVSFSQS
# Nuclear receptor subfamily 1 group I member 2 (Homo sapiens), sequence (O75469 whole entry, looked up): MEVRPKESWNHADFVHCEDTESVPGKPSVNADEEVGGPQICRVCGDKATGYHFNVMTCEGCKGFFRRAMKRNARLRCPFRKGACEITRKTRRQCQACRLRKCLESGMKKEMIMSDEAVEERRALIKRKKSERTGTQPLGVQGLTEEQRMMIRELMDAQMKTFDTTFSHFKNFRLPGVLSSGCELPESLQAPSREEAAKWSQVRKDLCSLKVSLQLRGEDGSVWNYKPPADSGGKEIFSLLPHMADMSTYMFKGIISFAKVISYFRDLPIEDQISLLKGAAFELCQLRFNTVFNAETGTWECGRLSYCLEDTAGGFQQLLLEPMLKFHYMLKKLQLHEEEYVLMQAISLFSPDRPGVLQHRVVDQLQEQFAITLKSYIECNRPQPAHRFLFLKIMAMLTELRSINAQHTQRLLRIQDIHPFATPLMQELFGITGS
SMILES,outcome [1],Potency [2],Potency [3],Potency [4],Potency [5],outcome [6],Potency [7],outcome [8],Potency [9],outcome [10],Potency [11],outcome [12],Potency [13],outcome [14],Potency [15],Potency [16],Potency [17],max activation [18] [%],Potency [19],Potency [20]
C=CCc1cc(OC)c2c(c1)OCO2,inactive,inactive,inactive,inactive,inactive,inactive,inactive,inactive,inactive,inactive,inactive,inactive,inactive,inactive,inactive,36 µM (active),–,–,–,–
CCCN1CCC[C@@H]2Cc3[nH]ncc3C[C@H]21,inactive,inactive,inactive,inactive,inactive,inactive,inactive,inactive,inactive,inactive,inactive,inactive,inactive,–,inactive,–,–,–,–,–
NNCc1ccccc1,inactive,inactive,inactive,inactive,–,inactive,inactive,inactive,inactive,inactive,inactive,inactive,inactive,inactive,inactive,55.5 µM (active),–,–,–,–
CCN(CCO)CCn1c(Cc2ccccc2)nc2c1c(=O)n(C)c(=O)n2C,–,inactive,inactive,inactive,inactive,inactive,inactive,inactive,inactive,inactive,inactive,inactive,inactive,inactive,inactive,–,inactive,–,–,–
CC[C@H](O)C(C[C@H](C)N(C)C)(c1ccccc1)c1ccccc1,inactive,inactive,inactive,–,–,inactive,–,inactive,–,–,–,inactive,inactive,–,inactive,inactive,–,–,–,–
CON(C)C(=O)Nc1ccc(Br)c(Cl)c1,inactive,inactive,inactive,–,inactive,inactive,inactive,inactive,inactive,inactive,inactive,inactive,–,inactive,inactive,27.3 µM (active),–,–,–,–
CC(C)(N)Cc1ccc(Cl)cc1,inactive,inactive,–,–,–,inactive,inactive,inactive,–,–,inactive,inactive,inactive,–,inactive,inactive,–,-1.44,inactive,inactive
CCN[C@@H](C)Cc1ccccc1,inactive,inactive,inactive,–,inactive,inactive,inactive,inactive,inactive,inactive,inactive,inactive,inactive,inactive,inactive,inactive,–,–,–,–
CCc1ccc(C2CCNCC2)cc1,inactive,inactive,inactive,–,–,inactive,inactive,inactive,inactive,inactive,inactive,inactive,inactive,inactive,inactive,–,–,–,–,–
ClCC1CO1 (stereo unspecified),inactive,inactive,–,inactive,inactive,inactive,inactive,inactive,inactive,inactive,inactive,inactive,inactive,inactive,inactive,inactive,–,-3.74,inactive,inactive
COC(=O)c1ccccc1CS(=O)(=O)NC(=O)Nc1nc(OC)cc(OC)n1,inactive,inactive,–,inactive,–,inactive,–,inactive,inactive,inactive,inactive,inactive,inactive,–,inactive,34.4 µM (active),–,–,–,–
CC#Cc1cc(C)nc(Nc2ccccc2)n1,inactive,inactive,inactive,inactive,–,inactive,inactive,inactive,inactive,inactive,inactive,inactive,inactive,–,inactive,–,–,–,–,–
CCc1cc(OC)c(C[C@H](C)N)cc1OC,inactive,inactive,inactive,–,–,inactive,inactive,inactive,inactive,inactive,–,inactive,inactive,inactive,inactive,inactive,–,–,–,–
[P]#[In],inactive,inactive,–,inactive,inactive,inactive,inactive,inactive,inactive,inactive,–,inactive,inactive,inactive,inactive,inactive,–,–,–,–
C[N+]1(C)CCCCC1,inactive,inactive,–,inactive,–,inactive,inactive,inactive,inactive,inactive,inactive,inactive,inactive,inactive,inactive,inactive,inactive,–,–,–
S=C=S,inactive,inactive,inactive,inactive,–,inactive,inactive,inactive,inactive,inactive,inactive,inactive,inactive,inactive,inactive,inactive,–,3.06,inactive,inactive
O=c1[nH]c2ccccc2o1,inactive,inactive,inactive,inactive,–,inactive,inactive,inactive,inactive,inactive,inactive,inactive,inactive,–,inactive,inactive,–,–,–,–
O=C(CCl)NCO,inactive,inactive,inactive,inactive,–,inactive,inactive,inactive,inactive,inactive,inactive,inactive,inactive,inactive,inactive,inactive,–,–,–,–
CC(C)N(Cc1ccccc1)C(=O)C(C)(C)C,inactive,inactive,inactive,inactive,–,inactive,inactive,inactive,inactive,inactive,inactive,inactive,inactive,inactive,inactive,inactive,–,–,–,–
